# What was measured:
# Conditions in all cases: concentration: 1 μM, replicates: in singlicate; n = 1
# PIM1 = system: PIM1
# PIM2 = system: PIM2
# PIM3 = system: PIM3
# PIP5K1A = system: PIP5K1A
# PIP5K1C = system: PIP5K1C
# PIP5K2B = system: PIP5K2B
# PIP5K2C = system: T1, PIP5K2C
# T1 construct: gene PIP4K2C
# PKAC-alpha = system: T2, PKAC-alpha
# T2 construct: gene PRKACA
# PKAC-beta = system: T3, PKAC-beta
# T3 construct: gene PRKACB
# PKMYT1 = system: PKMYT1
# PKN1 = system: PKN1
# PKN2 = system: PKN2
# PLK1 = system: PLK1
# PLK2 = system: PLK2
# PLK3 = system: PLK3
# PLK4 = system: PLK4
# PRKCD = system: PRKCD
# PRKCE = system: PRKCE
# PRKCH = system: PRKCH
# PRKCI = system: PRKCI
# 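Note: KINOMEscan kinase panel screen.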
Structure (SMILES),%Inh (PIM1),%Inh (PIM2),%Inh (PIM3),%Inh (PIP5K1A),%Inh (PIP5K1C),%Inh (PIP5K2B),%Inh (PIP5K2C),%Inh (PKAC-alpha),%Inh (PKAC-beta),%Inh (PKMYT1),%Inh (PKN1),%Inh (PKN2),%Inh (PLK1),%Inh (PLK2),%Inh (PLK3),%Inh (PLK4),%Inh (PRKCD),%Inh (PRKCE),%Inh (PRKCH),%Inh (PRKCI)
CC(C)(C)c1ccc(C(=O)Nc2cn3cc(Cl)ccc3n2)cc1,0%,13%,0%,0%,44%,0%,48%,8%,0%,0%,0%,1%,13%,0%,1%,0%,4%,13%,2%,100%
Cl.NC(=O)c1cccc(Nc2nccc(Nc3ccc(Oc4cccc(Cl)c4)c(Cl)c3)n2)c1 [GW659008],15%,0%,1%,15%,45%,32%,60%,0%,0%,0%,0%,0%,5%,0%,0%,0%,27%,27%,10%,10%
COc1cc(Nc2nccc(N3CCC(NC(=O)Nc4cc(C)ccc4C)C3)n2)cc(OC)c1OC (stereo not drawn) [GSK1379762],0%,0%,0%,0%,21%,16%,70%,5%,0%,0%,41%,0%,0%,0%,0%,28%,0%,0%,7%,33%
Cc1ccc(C(=O)Nc2ccc(Nc3ccnc4cc(-c5ccccn5)ccc34)cc2O)cc1.Cl [GW440146],16%,0%,12%,35%,0%,11%,31%,0%,8%,0%,0%,0%,0%,0%,0%,10%,0%,0%,24%,5%
Cc1nnc(-c2ccc3occ(-c4ccc(S(C)=O)cc4)c3c2)[nH]1 (stereo not drawn),32%,58%,35%,0%,63%,35%,61%,9%,0%,21%,0%,0%,0%,14%,7%,11%,13%,7%,0%,0%
Cc1c(Cn2ccn3c(=O)cc(N4CCOCC4)nc23)cccc1C(F)(F)F [GSK2289044],0%,0%,4%,0%,10%,15%,0%,11%,0%,0%,20%,5%,0%,0%,0%,0%,0%,0%,8%,0%
Clc1cc(Cl)cc(Nc2ccnc(Nc3cc(Cl)cc(Cl)c3)n2)c1 [GSK175726],20%,0%,0%,9%,39%,7%,26%,10%,0%,8%,31%,0%,0%,3%,1%,78%,7%,13%,22%,15%
Fc1cc(Cl)ccc1Nc1ccnc2cc(-c3ccc(CN4CCCCC4)o3)ccc12 [GW560116],13%,0%,0%,0%,57%,5%,71%,100%,0%,0%,0%,0%,0%,0%,0%,51%,0%,5%,0%,0%
O=C1NC(=O)C(N2CCc3ccccc32)=C1c1ccccc1Cl [SB-373598],0%,9%,7%,0%,29%,35%,1%,22%,39%,11%,0%,13%,14%,0%,0%,12%,19%,3%,30%,0%
Cc1ccc(NC(=O)Nc2cccc(Cl)c2)cc1-c1ccc(C(=O)Nc2ccncc2)cc1 [GSK1398468],15%,0%,0%,0%,33%,0%,28%,0%,4%,0%,0%,0%,0%,0%,1%,0%,0%,12%,5%,0%
COc1cccc(NC(=O)NC2CCN(c3ccnc(Nc4ccc(F)cc4)n3)C2)c1 (stereo not drawn) [GSK1379721],9%,0%,0%,38%,59%,0%,0%,0%,0%,0%,8%,0%,7%,0%,7%,3%,0%,14%,0%,4%
Cc1cccc(-c2nc(Nc3ccncc3)c3ccccc3n2)n1 [GW855857],0%,18%,0%,10%,40%,0%,18%,23%,30%,0%,0%,0%,6%,0%,0%,0%,29%,0%,0%,32%
O=c1cc(N2CCOCC2)nc2n(Cc3cccc(Cl)c3Cl)ccn12 [GSK2286295],4%,0%,5%,0%,16%,2%,0%,16%,5%,2%,0%,0%,10%,0%,0%,0%,0%,0%,20%,48%
O=C(Nc1n[nH]c2cc(-c3cccc(F)c3F)ccc12)C1CC1 [SB-733894],8%,0%,32%,0%,0%,0%,0%,0%,0%,40%,39%,6%,0%,26%,13%,22%,7%,0%,0%,21%
C[C@@H]1CCCCN1c1cc(-c2ccc3c(N)n[nH]c3c2)nc(N)n1 [GSK2258759],0%,0%,7%,0%,44%,4%,0%,0%,0%,2%,6%,0%,0%,0%,0%,42%,0%,0%,0%,22%
Nc1nc(-c2nccs2)c(-c2ccnc3ccccc23)s1 [GW693542],9%,0%,0%,0%,45%,0%,28%,0%,13%,0%,6%,2%,0%,0%,0%,0%,1%,8%,16%,30%
Nc1ncnc2[nH]c(-c3ccccc3)nc12 [AH5015],0%,0%,21%,0%,29%,0%,21%,1%,7%,0%,0%,0%,2%,16%,0%,99.9%,0%,14%,18%,0%
CS(=O)(=O)c1ccc(-c2c(-c3ncn[nH]3)sc(N3CCOCC3)c2C#N)cc1,0%,0%,0%,0%,0%,14%,0%,0%,7%,0%,17%,0%,8%,8%,16%,28%,41%,42%,5%,24%
O=S(=O)(c1ccc(-c2ccnc3[nH]ccc23)cc1)N1CCCC1 [GSK846226],13%,0%,8%,37%,19%,0%,0%,81%,71%,0%,40%,0%,0%,4%,0%,0%,0%,2%,0%,20%
Cc1cccc(-c2nc(Nc3ccc4[nH]ncc4c3)c3ccccc3n2)n1 [GW857175],5%,38%,0%,0%,0%,42%,0%,34%,0%,19%,10%,0%,11%,12%,15%,8%,11%,0%,0%,33%
Cc1ccc(-c2cc(-c3c[nH]nc3-c3ccccn3)ccn2)cc1 [GW684088],20%,0%,2%,50%,71%,8%,67%,30%,0%,0%,0%,0%,0%,0%,0%,0%,0%,16%,0%,12%

# From publication PMC5540273 (PLoS ONE, 2017)
